Screens: PubChem, several laboratories
Most compounds without a hit are left out; they make up all but 4.1% or so of the library.
Mdm2 MdmX PPI: human Mdm2/MdmX binding inhibition; SaOS-2 split-luciferase Mdm2/MdmX complementation, luminescence; 3% of 330,000 active; inhibition, % at 8 µM;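 active = inhibition of at least 50% at 8 µM in the primary screen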
Beta cell apopt: beta cell apoptosis inhibition. INS-1E cytokine-induced death, ATP luminescence, 48 h; percent of positive-control rescue, neutral wells zero. protection from apoptosis, % (test concentration not listed). 0.8% of 300,000 active;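 active = Every replicate reaches about 75%, or at least half do and their mean reaches it too, limit read from the data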;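 note: 0% = cytokine-treated negative control wells and 100% = positive control rescue; higher means more ATP so stronger rescue from cytokine killing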
CSC inhib: blocks cancer stem cells; inhibition, % at 7.5 µM; cancer stem cell-like cells viability, luminescence; 1.1% of 300,000 active; in the data active = inhibition above about 75%; tested in HMLE shEcad cells
A1 inh: inhibitors of the anti-apoptotic protein A1, read as caspase activation; MEF A1-2A-BIM cells, Caspase-Glo 3/7 luminescence, 3 h; percent of clofoctol response, vehicle zero; caspase activation, % (concentration not given with the values); 0.066% of 330,000 active;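 active = over half of replicate activation scores above 10%, or exactly half above 10 with the replicate mean above 10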
aSyn 5UTR inh: 5' untranslated region of α-synuclein, MLPCN primary screen; 0.82% of 300,000 active; AID 1813; inhibition, % (tested at 7.5 µM); alpha-synuclein 5'UTR reporter, inhibitor activity; in the data active = inhibition above about 60%;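 note: H4 neuroglioblastoma cells stably carrying SNCA 5'UTR luciferase fusion; 0% = DMSO wells and 100% = positive control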
Mdm2-MdmX conf: confirmation of human Mdm2/MdmX interaction inhibitors; inhibition, % at 8 µM; 55% of 10,000 active; AID 489028; shares compounds with Mdm2 MdmX PPI; Mdm2-MdmX binding, luminescent assay; in the data active = inhibition above about 40%
Full FLuc ctr: inhibits full-length luciferase, flagging false Mdm2/MdmX hits. shares compounds with Mdm2 MdmX PPI. SaOS-2 full-length luciferase counterscreen, luminescence. inhibition, % at 8 µM. 77% of 6,200 active. AID 504607;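 active = mean inhibition at 8 µM reaching about 37%, which flags the compound as non-specific, limit read from the data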;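 note: p53-null SaOS-2 cells with luciferase driven by a doxycycline-inducible promoter; compound on cells about two nights before reading with doxycycline added after day one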
Active calls of the source: *; nt = no result given.

SMILES	Mdm2 MdmX PPI	Beta cell apopt	CSC inhib	A1 inh	aSyn 5UTR inh	Mdm2-MdmX conf	Full FLuc ctr
Cc1cccc(N2C(=O)NC(=O)/C(=C\c3cccn3-c3ccc(Cl)cc3)C2=O)c1	72.8*	12.2	3.8	-0.5	0.7	39.8	69.2*
O=C(/C=C/c1ccc(Cl)cc1)NC(=S)N1C[C@H]2C[C@H](C1)c1cccc(=O)n1C2	-19.2	2.3	-7.4	-0.7	-14.9	nt	nt
C[C@H]1CCC/C=C/C2C[C@H](O)CC2[C@H](O)/C=C/C(=O)O1 (stereo not given in full)	100.3*	99.5*	113.0*	2.8	100.0*	98.8*	51.5*
Cc1nc2ncnn2c(C)c1CCC(=O)N1CCC2(CC1)OCCO2	4.9	-4.2	-18.5	0.8	4.0	nt	nt
COc1cc(C2c3cc4c(cc3CC3COC(=O)C32)OCO4)cc(OC)c1OC (stereo not given)	61.4*	nt	nt	nt	nt	54.5*	97.7*
CC(=O)O[C@H]1C(=O)[C@@]2(C)C([C@H](OC(=O)c3ccccc3)[C@]3(O)C[C@H](O)C(C)=C1C3(C)C)[C@]1(OC(C)=O)CO[C@@H]1C[C@H]2O (stereo not given in full)	30.1	nt	1.0	0.3	4.1	nt	nt
CC(=O)OC(C)(C)/C=C/C(=O)[C@](C)(O)C1[C@H](O)C[C@@]2(C)C3CC=C4C(C[C@H](O)C(=O)C4(C)C)[C@]3(C)C(=O)C[C@]12C (stereo not given in full)	99.7*	57.5	69.6	20.7*	nt	100.0*	1.0
CC(C)(C)n1cccc1/C=C1\C(=O)NC(=O)N(c2ccccc2)C1=O	-0.4	nt	nt	-0.3	-5.1	nt	nt
C[C@H]1C(=O)O[C@@H]2CCN3CC=C(COC(=O)[C@](C)(O)[C@]1(C)O)[C@H]23	12.6	3.4	-2.7	0.8	nt	nt	nt
C=CCn1c(O)c(C(CC)=NCc2ccc3c(c2)OCO3)c(=O)[nH]c1=O	55.0*	-9.5	5.0	-0.6	14.8	5.3	nt
CC(=O)c1c(C)n(Cc2ccccc2Cl)c2ccc(O)cc12	52.2*	-17.6	16.8	0.3	26.9	38.3	109.6*
O=c1c2ccccc2[se]n1-c1ccccc1	59.1*	nt	nt	nt	-23.6	15.4	nt
CC1Oc2cc3c(-c4c(O)cc(O)c5c(O)c6c(cc45)OC(C)C(C)C6=O)c(O)cc(O)c3c(O)c2C(=O)C1C (stereo not given)	89.1*	108.8*	-3.1	-0.6	87.0*	73.2*	22.4
Cc1cc(C)cc(N2C(=O)NC(=O)/C(=C/c3cccn3-c3ccc(Cl)cc3)C2=O)c1	66.0*	-6.7	75.4*	0.0	-27.2	17.3	nt
CCOC(=O)C(O)(c1ccc(N(CC)C(=O)COc2ccccc2)cc1)C(F)(F)F (stereo not given)	14.0	4.8	0.7	-0.9	-2.7	nt	nt
O=c1c2ccccc2nc(/C=C\c2ccccc2[N+](=O)[O-])n1-c1ccccc1O	39.7	2.7	50.3	-0.2	7.8	nt	nt
COCCNC(=O)c1c(N)n(CCC(C)C)c2nc3ccccc3nc12	18.0	-14.6	24.1	-0.4	6.9	nt	nt
CCCc1c(C)nc(-c2ccc(C)cc2)nc1OC(=O)N(C)C	25.1	-4.2	-5.9	0.8	15.5	nt	nt
CC(=O)O[C@@]12CO[C@@H]1C[C@H](O)[C@@]1(C)C(=O)[C@H](O)C3=C(C)[C@@H](OC(=O)[C@H](O)[C@@H](NC(=O)c4ccccc4)c4ccccc4)C[C@@](O)([C@@H](OC(=O)c4ccccc4)C12)C3(C)C (stereo not given in full)	53.6*	10.9	59.8	-0.1	114.0*	62.9*	50.1*
C[C@H]1CC[C@H]2NCCN[C@H]2C1	-1.9	-2.9	-2.0	0.3	-0.1	nt	nt
O=C(c1ccco1)c1cn(Cc2ccc(Cl)cc2)c2ccccc12	51.3*	-9.1	-19.3	-0.4	-27.3	34.2	68.5*
CC(=O)c1cccc(NC(=O)N2C[C@H]3C[C@@H](C2)c2cccc(=O)n2C3)c1	-2.0	-1.1	-0.7	0.4	-24.3	nt	nt
COc1ccc(-n2c(CN3CCOCC3)nc3ccccc3c2=O)c(OC)c1	10.1	1.4	-15.5	-0.7	6.4	nt	nt
CCn1nc(-c2ccccc2)nc2c(=O)n(C)c(=O)nc1-2	73.8*	107.5*	-6.0	0.0	-84.0	72.8*	23.3
CC1CCC/C=C/C2CC(O)CC2C(O)/C=C/C(=O)O1 (stereo not given)	96.3*	99.1*	130.8*	1.1	132.8*	100.0*	51.9*
